Measurements taken from PubChem BioAssay (EPA / NIEHS).
Active and inactive are the calls of the source. How the source made its calls: active means hit-call score of the fitted dose curve at least 0.9, where 1 is the maximum; inactive means score below 0.9.

Legend:
Settings in all cases: mRNA level, 48 h; actives raise or lower the signal
[1] = read-out: Lipase C (LIPC), LIPC (gene 3990); assay: LTEA_HepaRG_LIPC: Life Technologies and Expression Analysis (LTEA) Assay for Lipase C (LIPC) using HepaRG (AID 2283514)
Outline: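 HepaRG cells, 48 h after plating, treated in duplicate for 48 h in serum-free induction medium over 8 half-log concentrations from 100 uM, 0.5% DMSO. LIPC mRNA by TaqMan qRT-PCR normalized to ACTB/GAPDH/POLR2A; bidirectional fit versus DMSO.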

[2] = read-out: Lipoprotein lipase (LPL), LPL (gene 4023); assay: LTEA_HepaRG_LPL: Life Technologies and Expression Analysis (LTEA) Assay for Lipoprotein lipase (LPL) using HepaRG (AID 2283515)
Outline: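 Differentiated HepaRG cells, plated 48 h, then exposed 48 h in serum-free induction medium to 8 concentrations (top 100 uM, half-log steps) in 0.5% DMSO, duplicate. LPL mRNA measured by qRT-PCR, normalized to ACTB, GAPDH and POLR2A.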

[3] = read-out: MicroRNA 122 (MIR122), gene 406906; assay: LTEA_HepaRG_MIR122: Life Technologies and Expression Analysis (LTEA) Assay for MicroRNA 122 (MIR122) using HepaRG (AID 2283516); further: the transcript read is the microRNA miR-122
Outline: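 HepaRG, 48 h exposure, 8-pt half-log from 100 uM, 0.5% DMSO; TaqMan qRT-PCR; bidirectional fit vs DMSO.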

[4] = read-out: matrix metalloproteinase-10 (MMP10), MMP10 (gene 4319); assay: LTEA_HepaRG_MMP10: Life Technologies and Expression Analysis (LTEA) Assay for matrix metalloproteinase-10 (MMP10) using HepaRG (AID 2283517)
Outline: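 Differentiated HepaRG cells in serum-free induction medium exposed 48 h in duplicate to 8-point half-log series up to 100 uM in 0.5% DMSO. mRNA quantified by qRT-PCR, normalised to ACTB, GAPDH, POLR2A; bidirectional fit versus DMSO.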

MYC, MYC (gene 4609) = assay: LTEA_HepaRG_MYC: Life Technologies and Expression Analysis (LTEA) Assay for MYC using HepaRG (AID 2283518)
Outline: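 Cells are thawed, plated and cultured 48 h, then treated for 48 h with test chemicals (eight half-log concentrations from 100 uM, 0.5% DMSO vehicle). RNA is isolated and MYC expression quantified by qRT-PCR against three housekeeping genes.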

[5] = read-out: matrix metalloproteinase-3 (MMP3), MMP3 (gene 4314); assay: LTEA_HepaRG_MMP3: Life Technologies and Expression Analysis (LTEA) Assay for matrix metalloproteinase-3 (MMP3) using HepaRG (AID 2283519)
Outline: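 HepaRG cells (~100,000/well) in serum-free induction medium were dosed in duplicate for 48 h with an 8-point half-log series from 100 uM, 0.5% DMSO. MMP3 mRNA was quantified by Fluidigm TaqMan qRT-PCR, normalized to three housekeeping genes.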

[6] = read-out: Paternally Expressed 10 (PEG10), PEG10 (gene 23089); assay: LTEA_HepaRG_PEG10: Life Technologies and Expression Analysis (LTEA) Assay for Paternally Expressed 10 (PEG10) using HepaRG (AID 2283520);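 on AC50: PEG10 transcript by qRT-PCR normalised to ACTB GAPDH and POLR2A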
Outline: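 Chemicals tested on HepaRG cells for 48 h, highest concentration 100 uM. PEG10 expression assessed by qRT-PCR relative to DMSO control.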

[7] = read-out: Protein phosphatase 2A (PPP2R4), PTPA (gene 5524); assay: LTEA_HepaRG_PPP2R4: Life Technologies and Expression Analysis (LTEA) Assay for Protein phosphatase 2A (PPP2R4) using HepaRG (AID 2283522)
Outline: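 Gene-expression endpoint in HepaRG hepatic cells: 48 h treatment across eight half-log concentrations up to 100 uM in 0.5% DMSO. PPP2R4 mRNA by qRT-PCR, normalized to three endogenous control genes.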

[8] = read-out: Phosphatase and tensin (PTEN), PTEN (gene 5728); assay: LTEA_HepaRG_PTEN: Life Technologies and Expression Analysis (LTEA) Assay for Phosphatase and tensin (PTEN) using HepaRG (AID 2283523)
Outline: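 HepaRG cells, 48 h after plating, exposed in duplicate for 48 h in serum-free induction medium to 8 half-log concentrations up to 100 uM (0.5% DMSO). PTEN mRNA by qRT-PCR, normalized to ACTB, GAPDH, POLR2A; bidirectional fit versus DMSO.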

[9] = read-out: solute carrier (SLC22A1), SLC22A1 (gene 6580); assay: LTEA_HepaRG_SLC22A1: Life Technologies and Expression Analysis (LTEA) Assay for solute carrier (SLC22A1) using HepaRG (AID 2283524)
Outline: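 Differentiated human HepaRG cells in serum-free induction medium, exposed 48 h in duplicate to 8-point half-log series from 100 µM top in 0.5% DMSO. SLC22A1 mRNA by TaqMan qRT-PCR normalized to ACTB, GAPDH, POLR2A; bidirectional fit versus DMSO.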

[10] = read-out: Pyruvate Dehydrogenase Kinase 4 (PDK4), PDK4 (gene 5166); assay: LTEA_HepaRG_PDK4: Life Technologies and Expression Analysis (LTEA) Assay for Pyruvate Dehydrogenase Kinase 4 (PDK4) using HepaRG (AID 2283525)
Outline: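 HepaRG cells plated 48 h, then switched to serum-free induction medium and exposed in duplicate for 48 h to 8 half-log concentrations from 100 uM in 0.5% DMSO. PDK4 mRNA measured by qRT-PCR, normalized to ACTB, GAPDH and POLR2A; bidirectional fit versus DMSO.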

[11] = read-out: NAD(P)H dehydrogenase [quinone] 1 (NQO1), NQO1 (gene 1728); assay: LTEA_HepaRG_NQO1: Life Technologies and Expression Analysis (LTEA) Assay for NAD(P)H dehydrogenase [quinone] 1 (NQO1) using HepaRG (AID 2283526)
Outline: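 Human HepaRG hepatic cells received chemicals for 48 h in serum-free induction medium with 0.5% DMSO, up to 100 uM. Expression was assessed by TaqMan qRT-PCR against housekeeping controls and fitted bidirectionally against DMSO.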

[12] = read-out: Nuclear factor erythroid 2-related factor 2 (Homo sapiens) (UniProt Q16236); assay: LTEA_HepaRG_NFE2L2: Life Technologies and Expression Analysis (LTEA) Assay for Nuclear factor erythroid 2-related factor 2 (NFE2L2) Transcription Factor using HepaRG (AID 2283527);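 on outcome: TaqMan qRT-PCR transcript level normalised to ACTB GAPDH and POLR2A housekeeping genes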
Outline: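 Differentiated human HepaRG cells, serum-free induction medium, exposed 48 h in duplicate to eight half-log concentrations up to 100 uM in 0.5% DMSO. NFE2L2 mRNA by Fluidigm TaqMan qRT-PCR, normalised to ACTB, GAPDH, POLR2A; bidirectional change versus DMSO.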

[13] = read-out: succinate dehydrogenase complex iron sulfur subunit B (SDHB), SDHB (gene 6390); assay: LTEA_HepaRG_SDHB: Life Technologies and Expression Analysis (LTEA) Assay for succinate dehydrogenase complex iron sulfur subunit B (SDHB) using HepaRG (AID 2283528)
Outline: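 HepaRG cells (~100,000/well, plated 48 h) exposed in duplicate for 48 h in serum-free induction medium to 8-point half-log series from 100 uM in 0.5% DMSO; mRNA by qRT-PCR normalised to ACTB, GAPDH, POLR2A; bidirectional fit versus DMSO.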

[14] = read-out: Signal transducer and activator of transcription 3 (Homo sapiens) (UniProt P40763); assay: LTEA_HepaRG_STAT3: Life Technologies and Expression Analysis (LTEA) Assay for Signal transducer and activator of transcription (STAT3) using HepaRG (AID 2283529)
Outline: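 Differentiated HepaRG cells, serum-free induction medium, dosed 48 h in duplicate, 8 half-log concentrations from 100 uM in 0.5% DMSO. STAT3 mRNA by qRT-PCR, normalised to ACTB, GAPDH, POLR2A; bidirectional fit versus DMSO.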

[15] = read-out: solute carrier (SLCO1B1), SLCO1B1 (gene 10599); assay: LTEA_HepaRG_SLCO1B1: Life Technologies and Expression Analysis (LTEA) Assay for solute carrier (SLCO1B1) using HepaRG (AID 2283530)
Outline: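 Gain or loss of SLCO1B1 mRNA is fitted against the 0.5% DMSO vehicle in human HepaRG liver cells treated 48 h at up to 100 uM in half-log steps. Expression comes from qRT-PCR normalized to endogenous controls.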

[16] = read-out: sulfotransferase 2A1 (SULT2A1), SULT2A1 (gene 6822); assay: LTEA_HepaRG_SULT2A1: Life Technologies and Expression Analysis (LTEA) Assay for sulfotransferase 2A1 (SULT2A1) using HepaRG (AID 2283531)
Outline: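 Cells were plated and cultured 48 h, switched to serum-free induction medium, then dosed in duplicate for 48 h (8 concentrations, max 100 uM). RNA was isolated and SULT2A1 expression measured by qRT-PCR; gain or loss of signal fitted relative to DMSO.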

[17] = read-out: Transforming Growth Factor (TGFA), TGFA (gene 7039); assay: LTEA_HepaRG_TGFA: Life Technologies and Expression Analysis (LTEA) Assay for Transforming Growth Factor (TGFA) using HepaRG (AID 2283532)
Outline: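 Differentiated HepaRG cells exposed 48 hours in serum-free induction medium, 0.5% DMSO vehicle, 8-point half-log series from 100 uM, in duplicate. TGFA mRNA by TaqMan qRT-PCR, normalised to ACTB, GAPDH, POLR2A; bidirectional fit versus DMSO.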

[18] = read-out: Transforming Growth Factor (TGFB1), TGFB1 (gene 7040); assay: LTEA_HepaRG_TGFB1: Life Technologies and Expression Analysis (LTEA) Assay for Transforming Growth Factor (TGFB1) Transporter using HepaRG (AID 2283533)
Outline: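 Expression change of TGFB1 in human HepaRG cells is measured after a 48 h chemical exposure, up to 100 uM in 0.5% DMSO vehicle. Curves are fitted in both directions relative to the DMSO baseline.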

[19] = read-out: Nuclear factor NF-kappa-B p105 subunit (Homo sapiens) (UniProt P19838); assay: LTEA_HepaRG_NFKB1: Life Technologies and Expression Analysis (LTEA) Assay for Nuclear Factor Kappa B Subunit 1 (NFKB1) using HepaRG (AID 2283521);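 on outcome: TaqMan qRT-PCR transcript normalised to ACTB GAPDH and POLR2A housekeeping genes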
Outline: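 Differentiated human HepaRG cells in serum-free induction medium with 0.5% DMSO were exposed for 48 h to eight half-log concentrations, top 100 uM, in duplicate. NFKB1 mRNA measured by Fluidigm TaqMan qRT-PCR, normalised to ACTB, GAPDH and POLR2A; bidirectional fit versus DMSO.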

Nuclear factor NF-kappa-B p105 subunit (Homo sapiens), sequence (P19838 whole entry, looked up): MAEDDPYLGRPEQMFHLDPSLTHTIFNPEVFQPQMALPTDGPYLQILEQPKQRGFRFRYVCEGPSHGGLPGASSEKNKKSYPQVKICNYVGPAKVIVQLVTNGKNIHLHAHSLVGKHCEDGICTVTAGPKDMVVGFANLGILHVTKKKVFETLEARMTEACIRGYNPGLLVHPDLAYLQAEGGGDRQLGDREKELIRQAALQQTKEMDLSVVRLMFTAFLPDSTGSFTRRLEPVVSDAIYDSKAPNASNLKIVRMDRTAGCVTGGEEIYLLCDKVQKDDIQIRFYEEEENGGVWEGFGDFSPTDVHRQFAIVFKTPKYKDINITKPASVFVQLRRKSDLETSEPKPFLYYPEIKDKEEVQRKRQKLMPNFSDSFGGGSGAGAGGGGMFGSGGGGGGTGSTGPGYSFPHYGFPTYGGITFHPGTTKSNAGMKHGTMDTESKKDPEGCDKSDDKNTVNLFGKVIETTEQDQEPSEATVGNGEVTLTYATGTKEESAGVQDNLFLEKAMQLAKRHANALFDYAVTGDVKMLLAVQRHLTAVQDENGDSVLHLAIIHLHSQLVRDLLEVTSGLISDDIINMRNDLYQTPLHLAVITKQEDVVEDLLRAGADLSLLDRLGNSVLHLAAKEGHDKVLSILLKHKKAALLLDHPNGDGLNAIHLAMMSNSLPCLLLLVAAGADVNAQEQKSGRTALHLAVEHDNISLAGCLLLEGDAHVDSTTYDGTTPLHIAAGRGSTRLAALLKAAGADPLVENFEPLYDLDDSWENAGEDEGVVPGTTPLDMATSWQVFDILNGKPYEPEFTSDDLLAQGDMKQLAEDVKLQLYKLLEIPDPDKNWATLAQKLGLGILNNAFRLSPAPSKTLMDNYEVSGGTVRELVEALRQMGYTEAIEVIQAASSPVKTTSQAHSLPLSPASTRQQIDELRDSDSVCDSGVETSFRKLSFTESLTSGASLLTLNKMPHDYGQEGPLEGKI
Nuclear factor erythroid 2-related factor 2 (Homo sapiens), sequence (Q16236 whole entry, looked up): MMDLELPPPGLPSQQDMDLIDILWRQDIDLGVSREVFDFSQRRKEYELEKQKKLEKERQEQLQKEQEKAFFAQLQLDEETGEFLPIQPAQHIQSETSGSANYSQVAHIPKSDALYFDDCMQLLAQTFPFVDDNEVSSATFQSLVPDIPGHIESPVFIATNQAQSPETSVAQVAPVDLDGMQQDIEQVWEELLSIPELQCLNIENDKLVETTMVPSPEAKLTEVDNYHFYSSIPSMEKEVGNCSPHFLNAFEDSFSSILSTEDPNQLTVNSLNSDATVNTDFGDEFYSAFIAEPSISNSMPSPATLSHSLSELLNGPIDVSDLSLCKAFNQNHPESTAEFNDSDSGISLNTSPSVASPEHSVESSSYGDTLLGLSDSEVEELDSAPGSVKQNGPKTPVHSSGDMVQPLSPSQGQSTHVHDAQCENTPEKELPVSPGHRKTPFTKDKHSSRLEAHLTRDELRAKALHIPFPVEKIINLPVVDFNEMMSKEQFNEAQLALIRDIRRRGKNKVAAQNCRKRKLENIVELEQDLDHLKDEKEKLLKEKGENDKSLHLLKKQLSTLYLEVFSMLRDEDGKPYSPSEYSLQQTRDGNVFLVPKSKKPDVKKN
Signal transducer and activator of transcription 3 (Homo sapiens), sequence (P40763 whole entry, looked up): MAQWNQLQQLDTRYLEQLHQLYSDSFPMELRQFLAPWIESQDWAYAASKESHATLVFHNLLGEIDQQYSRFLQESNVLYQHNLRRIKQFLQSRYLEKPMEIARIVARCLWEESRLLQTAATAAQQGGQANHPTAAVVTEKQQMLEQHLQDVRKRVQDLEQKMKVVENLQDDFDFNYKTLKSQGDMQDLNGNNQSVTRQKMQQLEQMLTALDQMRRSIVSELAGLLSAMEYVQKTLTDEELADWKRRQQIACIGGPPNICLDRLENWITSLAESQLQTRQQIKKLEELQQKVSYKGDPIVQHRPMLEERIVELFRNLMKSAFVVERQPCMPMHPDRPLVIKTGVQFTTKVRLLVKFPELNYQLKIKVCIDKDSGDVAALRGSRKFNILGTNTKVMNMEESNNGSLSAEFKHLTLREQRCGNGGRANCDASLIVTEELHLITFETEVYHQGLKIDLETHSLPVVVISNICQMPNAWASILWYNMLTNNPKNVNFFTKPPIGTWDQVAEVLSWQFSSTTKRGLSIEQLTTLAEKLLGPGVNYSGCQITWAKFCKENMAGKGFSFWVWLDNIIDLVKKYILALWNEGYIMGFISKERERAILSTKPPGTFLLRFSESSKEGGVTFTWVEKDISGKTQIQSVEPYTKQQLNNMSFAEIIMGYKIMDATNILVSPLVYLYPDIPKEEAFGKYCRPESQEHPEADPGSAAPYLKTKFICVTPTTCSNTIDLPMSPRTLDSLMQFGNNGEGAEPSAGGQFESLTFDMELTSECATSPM

## O=[N+]([O-])C(Br)(CO)CO
[1]
  outcome: inactive
[2]
  outcome: inactive
[3]
  outcome: inactive
[4]
  outcome: inactive
MYC, MYC (gene 4609)
  outcome: inactive
[5]
  outcome: inactive
[6]
  outcome: inactive
[7]
  outcome: inactive
[8]
  outcome: inactive
[9]
  outcome: inactive
[10]
  outcome: inactive
[11]
  outcome: inactive
[12]
  outcome: inactive
[13]
  outcome: inactive
[14]
  outcome: inactive
[15]
  outcome: inactive
[16]
  outcome: inactive
[17]
  outcome: inactive
[18]
  outcome: inactive

## [O-][Cl+]O
[1]
  outcome: inactive
[2]
  outcome: inactive
[3]
  outcome: inactive
[4]
  outcome: inactive
MYC, MYC (gene 4609)
  outcome: inactive
[5]
  outcome: inactive
[6]
  outcome: inactive
[19]
  outcome: inactive
[7]
  outcome: inactive
[8]
  outcome: inactive
[9]
  outcome: inactive
[10]
  outcome: inactive
[11]
  outcome: inactive
[12]
  outcome: inactive
[13]
  outcome: inactive
[14]
  outcome: inactive
[15]
  outcome: inactive
[16]
  outcome: inactive
[17]
  outcome: inactive
[18]
  outcome: inactive

## O=C(N[C@H](c1ccccc1)[C@@H]1CN2CCC1CC2)c1c(Cl)ccc(C(F)(F)F)c1Cl
[1]
  outcome: inactive
[2]
  AC50: 11.1 µM (active)
[3]
  AC50: 46.2 µM (active)
[4]
  AC50: 69.4 µM (active)
MYC, MYC (gene 4609)
  AC50: 68.4 µM (active)
[5]
  AC50: 73.6 µM (active)
[6]
  AC50: 26.8 µM (active)
[19]
  AC50: 71.5 µM (active)
[7]
  AC50: 75.3 µM (active)
[8]
  AC50: 77.8 µM (active)
[9]
  AC50: 72.1 µM (active)
[10]
  outcome: inactive
[11]
  outcome: inactive
[12]
  AC50: 71.5 µM (active)
[13]
  outcome: inactive
[14]
  AC50: 83.3 µM (active)
[15]
  AC50: 73.9 µM (active)
[16]
  AC50: 73.2 µM (active)
[17]
  AC50: 46.2 µM (active)
[18]
  AC50: 46.2 µM (active)

## CCCSC(=O)N(CCC)CCC
[1]
  outcome: inactive
[2]
  outcome: inactive
[3]
  outcome: inactive
[4]
  outcome: inactive
MYC, MYC (gene 4609)
  outcome: inactive
[5]
  outcome: inactive
[6]
  outcome: inactive
[19]
  outcome: inactive
[7]
  outcome: inactive
[8]
  outcome: inactive
[9]
  outcome: inactive
[10]
  outcome: inactive
[11]
  outcome: inactive
[12]
  outcome: inactive
[13]
  outcome: inactive
[14]
  outcome: inactive
[15]
  outcome: inactive
[16]
  outcome: inactive
[17]
  outcome: inactive
[18]
  outcome: inactive

## CS(=O)(=O)NC(=O)c1cc(Oc2ccc(C(F)(F)F)cc2Cl)ccc1[N+](=O)[O-]
[1]
  outcome: inactive
[2]
  outcome: inactive
[3]
  outcome: inactive
[4]
  outcome: inactive
MYC, MYC (gene 4609)
  outcome: inactive
[5]
  outcome: inactive
[6]
  AC50: 31 µM (active)
[7]
  outcome: inactive
[8]
  outcome: inactive
[9]
  outcome: inactive
[10]
  AC50: 16 µM (active)
[11]
  outcome: inactive
[12]
  outcome: inactive
[13]
  outcome: inactive
[14]
  outcome: inactive
[15]
  outcome: inactive
[16]
  outcome: inactive
[17]
  outcome: inactive
[18]
  outcome: inactive

## c1ccc(NNc2ccccc2)cc1
[1]
  outcome: inactive
[2]
  outcome: inactive
[3]
  outcome: inactive
[4]
  outcome: inactive
MYC, MYC (gene 4609)
  outcome: inactive
[5]
  outcome: inactive
[6]
  outcome: inactive
[19]
  outcome: inactive
[7]
  outcome: inactive
[8]
  outcome: inactive
[9]
  outcome: inactive
[10]
  outcome: inactive
[11]
  outcome: inactive
[12]
  outcome: inactive
[13]
  outcome: inactive
[14]
  outcome: inactive
[15]
  outcome: inactive
[16]
  outcome: inactive
[17]
  outcome: inactive
[18]
  outcome: inactive
